According to the supplement of paper PMC3334620:
Whole data set: some 33,000 sequences, median “E-score (-0.5 to 0.5)” near -0.035, cut for the highest 2% near 0.35. Shown is part of a subset that was picked to be rich in the highest values.

Each sequence was assayed against T1, Pdr3 (UniProt P33200) (assay: PBM E-score (8-mer binding enrichment) (E-score (-0.5 to 0.5)); higher = stronger / more preferred TF binding). Settings: protein concentration: 200 nM; construct: GST-full length.
T1 sequence: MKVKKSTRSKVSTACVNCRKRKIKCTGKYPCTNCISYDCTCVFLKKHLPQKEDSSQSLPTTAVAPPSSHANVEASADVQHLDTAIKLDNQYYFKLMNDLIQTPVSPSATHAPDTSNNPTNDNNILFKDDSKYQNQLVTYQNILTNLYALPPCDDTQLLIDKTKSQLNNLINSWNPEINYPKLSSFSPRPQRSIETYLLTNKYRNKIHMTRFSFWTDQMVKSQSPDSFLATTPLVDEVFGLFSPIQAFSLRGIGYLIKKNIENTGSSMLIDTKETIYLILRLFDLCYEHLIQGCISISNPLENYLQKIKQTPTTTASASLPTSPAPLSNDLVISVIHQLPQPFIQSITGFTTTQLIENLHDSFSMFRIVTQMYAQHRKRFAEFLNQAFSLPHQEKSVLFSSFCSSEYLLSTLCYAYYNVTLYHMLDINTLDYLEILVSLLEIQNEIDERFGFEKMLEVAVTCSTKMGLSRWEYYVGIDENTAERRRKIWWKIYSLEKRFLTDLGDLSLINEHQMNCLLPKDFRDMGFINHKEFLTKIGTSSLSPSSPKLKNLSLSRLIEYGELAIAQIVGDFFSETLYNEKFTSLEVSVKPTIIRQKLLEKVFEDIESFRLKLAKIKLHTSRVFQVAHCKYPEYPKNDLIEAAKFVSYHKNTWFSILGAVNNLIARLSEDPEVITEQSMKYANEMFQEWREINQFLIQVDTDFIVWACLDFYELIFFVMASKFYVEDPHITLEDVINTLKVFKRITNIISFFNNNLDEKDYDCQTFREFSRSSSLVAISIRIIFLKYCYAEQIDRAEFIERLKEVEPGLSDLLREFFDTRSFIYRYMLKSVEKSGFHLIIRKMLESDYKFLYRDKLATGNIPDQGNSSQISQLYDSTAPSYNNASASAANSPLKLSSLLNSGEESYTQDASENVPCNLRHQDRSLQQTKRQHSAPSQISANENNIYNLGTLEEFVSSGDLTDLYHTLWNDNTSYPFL
Method in brief: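 Detection of bound protein used fluorescent anti-GST, with scans normalised by masliner. The proteins were GST-tagged yeast transcription factors applied at about 100-200 nM to universal all-10-mer Agilent arrays made double-stranded by primer extension. Each ungapped eight-base word, pooled with its reverse complement, was scored with an E-score from the Universal PBM Analysis Suite.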

| Sequence | PBM E-score |
| --- | --- |
| GACGGAGC | 0.213 |
| ACTAGGGA | -0.253 |
| TGGAGTAA | -0.0368 |
| AAGCTGTC | -0.208 |
| CTGAAGCA | -0.199 |
| ACTTTGAA | -0.202 |
| AAACGGAC | 0.189 |
| AGGAATTC | -0.00951 |
| CTACGGAA | 0.407 |
| ACTATCCC | 0.165 |
| ATCACGGA | 0.391 |
| ATCGCCGA | 0.154 |
| GCCGGCAA | 0.37 |
| GCTCCGTA | 0.32 |
| CCGTTCCA | 0.207 |
| ACAAGCAT | -0.0569 |
| GAGTGATC | 0.0656 |
| CGGAAGCA | 0.428 |
| CGCGCGCG | 0.372 |
| GACGCGCA | 0.0698 |
| CTGAGAAA | -0.236 |
| CACACGGA | 0.304 |

| Sequence | PBM E-score |
| --- | --- |
| AGAACTCA | 0.00923 |
| CCTCGGCA | 0.238 |
| AAGGGTCC | 0.205 |
| ACTACGCA | -0.236 |
| CCCTAATA | -0.113 |
| AGGCGAAC | -0.114 |
| TCCGCAGA | 0.258 |
| GCTTCCAA | -0.143 |
| ACCATACG | -0.0138 |
| AACGGGAT | 0.364 |
| CACGGAGA | 0.372 |
| CCCACCCG | 0.387 |
| GATCGGGA | 0.171 |
| CCCACGGG | 0.311 |
| CCGCCGTC | 0.168 |
| GGGAAGAC | -0.0964 |
| CGTGTTCA | -0.0434 |
| ATTTTCCA | 0.122 |
| ATCCCGGA | 0.417 |
| CTCTTCAG | -0.243 |
| AAACGGAG | 0.184 |
| GGGCCGGA | 0.318 |

| Sequence | PBM E-score |
| --- | --- |
| GCGGCGCC | 0.353 |
| ATTTCCCG | 0.369 |
| ACCAGTCG | -0.0214 |
| CGGTTGGC | 0.161 |
| GGTATTCA | 0.0285 |
| TATCTTAA | -0.0962 |
| GAAACGAA | 0.0452 |
| GTCCGCAA | 0.259 |
| ACCGGCGA | 0.281 |
| TCCCGTAA | 0.0877 |
| ATGACGGA | 0.362 |
| CTCTCGTA | -0.00771 |
| AGTTTCCG | 0.452 |
| CCGGAAGA | 0.403 |
| ATACCGGA | 0.303 |
| AATTCCGC | 0.397 |
| TCGAGGCA | -0.123 |
| TCCGGAAA | 0.466 |
| GCCCGGAC | 0.282 |
| ATCGGACA | 0.221 |
| GAGAAAAA | 0.176 |
| CACCGGGA | 0.272 |

| Sequence | PBM E-score |
| --- | --- |
| AGTCCGCG | 0.364 |
| AACTGGCA | -0.0302 |
| CGCCGGCA | 0.339 |
| AATGCCGA | 0.219 |
| GGGGAAAC | 0.206 |
| AGCCGGAA | 0.438 |
| ACTCCATA | -0.0901 |
| CCGGAGCA | 0.401 |
| GTTTCCAA | -0.274 |
| AGTGGTTG | -0.00222 |
| GACGGACA | 0.335 |
| ATCCCGAC | 0.331 |
| GTAACGGA | 0.397 |
| ACAGAGCC | -0.128 |
| TACCGGGA | 0.347 |
| CGCGGATA | 0.412 |
| CCGGACAA | 0.329 |
| ACCCGGAT | 0.31 |
| ACTCCGCT | 0.14 |
| ACCCGGCA | 0.256 |
| GTACCGGA | 0.318 |
| ACTCCGGC | 0.315 |

| Sequence | PBM E-score |
| --- | --- |
| AGCCTAAT | -0.208 |
| TTCCGCAA | 0.404 |
| ATCCGCGC | 0.309 |
| CTCGGTCA | 0.00197 |
| ACACGGAT | 0.302 |
| AGATTCCG | 0.453 |
| AACGGAGC | 0.275 |
| AGTTTGAT | 0.0669 |
| GCCGGCAC | 0.392 |
| AGGCGGAG | 0.174 |
| GGCCGGCA | 0.367 |
| CGGGAAAC | 0.309 |
| CCGCCACC | 0.0657 |
| CGGGGTGA | 0.214 |
| ACATCCCC | 0.245 |
| ACAGTGGT | -0.156 |
| ATTCACCG | 0.254 |
| CGGATTCA | 0.179 |
| ATGTTCCG | 0.48 |
| CAGATCCC | 0.0667 |
| CGGTTCCC | 0.153 |
| ATCGGAGG | 0.0523 |
